Results: PubChem BioAssay AID1159580 (chemical genetic matrix, 2015)
Screen size: about 5,500 compounds; about 2,000 (36%) were called active. Inconclusive results (about 18%) are left out. Rule as the data show it: active = normalized growth mostly below about 0.91 (no sharp cut-off); inconclusive = no clear call, values can overlap the other calls; inactive = mostly above about 0.92. This is one part of the list.

Test: chemical genetic growth profiling, strain panel (AID 1159580);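 also: tested at 20 µM; growth read once vehicle control cultures reached saturation at 30 °C; 1 = growth at the plate median or of vehicle wells; lower values mean less growth of the strain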
Conditions: S. cerevisiae deletion strains, growth OD
[1] = locus YHR030C, strain SLT2, hits give low values
[2] = locus YAL013W, strain DEP1, hits give low values
[3] = locus YJR075W, strain HOC1, hits give low values
[4] = locus YNL153C, strain GIM3, hits give low values
[5] = locus YNL322C, strain KRE1, hits give low values
[6] = locus YPL055C, strain LGE1, hits give low values

Measured: normalized growth

CN[C@H]1CC[C@@H](c2ccc(Cl)c(Cl)c2)c2ccccc21
inactive: locus YAL030W, strain snc1, hits give low values 0.985 | locus YBR171W, strain sec66, hits give low values 1.01 | locus YCL011C, strain gbp2, hits give low values 0.919 | locus YCL061C, strain MRC1, hits give low values 0.956 | locus YCL069W, strain vba3, hits give low values 0.968 | locus YCR088W, strain abp1, hits give low values 0.964 | locus YDL005C, strain med2, hits give low values 1.07 | locus YDL040C, strain nat1, hits give low values 1.02 | locus YDR001C, strain nth1, hits give low values 1.02 | locus YDR159W, strain sac3, hits give low values 1.05 | locus YDR297W, strain sur2, hits give low values 0.976 | locus YDR334W, strain swr1, hits give low values 1.04 | locus YDR392W, strain spt3, hits give low values 0.939 | locus YEL037C, strain rad23, hits give low values 0.953 | locus YEL061C, strain CIN8 (second series), hits give low values 1 | locus YER016W, strain bim1, hits give low values 0.986 | locus YER111C, strain swi4, hits give low values 1.01 | locus YER155C, strain BEM2 (second series), hits give low values 1.01 | locus YGL167C, strain pmr1, hits give low values 1.04 | locus YGL227W, strain vid30, hits give low values 1.02 | locus YGL240W, strain doc1, hits give low values 1.06 | [1] 0.859 | locus YHR079C, strain IRE1, hits give low values 0.959 | locus YJL092W, strain hpr5, hits give low values 0.945 | locus YJL095W, strain BCK1, hits give low values 0.935 | locus YJL115W, strain asf1, hits give low values 1.03 | locus YJL154C, strain vps35, hits give low values 1.02 | locus YJR066W, strain TOR1, hits give low values 0.929 | locus YKL160W, strain elf1, hits give low values 0.931 | locus YKR026C, strain gcn3, hits give low values 0.999 | locus YKR091W, strain srl3, hits give low values 1.02 | locus YLL001W, strain dnm1, hits give low values 0.929 | locus YLL026W, hits give low values 0.942 | locus YLL041C, strain sdh2, hits give low values 1.01 | locus YLR113W, strain HOG1, hits give low values 0.936 | locus YLR258W, strain gsy2, hits give low values 0.932 | locus YLR262C, strain YPT6 (second series), hits give low values 1.02 | locus YLR384C, strain iki3, hits give low values 1.02 | locus YML120C, strain ndi1, hits give low values 0.983 | locus YMR125W, strain sto1, hits give low values 0.943 | locus YMR129W, hits give low values 1.03 | locus YNL183C, strain NPR1, hits give low values 0.954 | locus YNL248C, strain rpa49, hits give low values 0.935 | locus YNL322C, strain KRE1 (second series), hits give low values 1.08 | locus YNR049C, strain mso1, hits give low values 0.996 | locus YOR001W, strain rrp6, hits give low values 0.928 | locus YOR080W, strain dia2, hits give low values 0.982 | locus YOR231W, strain MKK1, hits give low values 0.988 | locus YOR265W, strain rbl2, hits give low values 0.953 | locus YPL078C, strain atp4, hits give low values 0.922 | locus YPL106C, strain sse1, hits give low values 1.03 | locus YPL240C, strain hsp82, hits give low values 1.01 | locus YPL256C, strain CLN2, hits give low values 0.969
active: locus YAL021C, strain ccr4, hits give low values 0.529 | locus YAL026C, strain drs2, hits give low values 0.0645 | locus YBL061C, strain skt5, hits give low values 0.864 | locus YBR009C, strain hhf1, hits give low values 0.82 | locus YBR023C, strain chs3, hits give low values 0.858 | locus YBR231C, strain swc5, hits give low values 0.89 | locus YBR279W, strain paf1, hits give low values 0.905 | locus YCL016C, strain dcc1, hits give low values 0.866 | locus YDR069C, strain doa4, hits give low values 0.639 | locus YDR137W, strain rgp1, hits give low values 1.29 [resistant] | locus YDR195W, strain ref2 1.47 [resistant] | locus YDR335W, strain msn5, hits give low values 0.849 | locus YEL003W, strain gim4, hits give low values 0.898 | locus YER015W, strain faa2, hits give low values 0.634 | locus YFR010W, strain ubp6, hits give low values 0.605 | locus YGL173C, strain kem1, hits give low values 0.799 | locus YGL253W, strain hxk2, hits give low values 0.859 | locus YHR013C, strain ard1, hits give low values 0.677 | locus YHR027C, strain rpn1, hits give low values 0.817 | locus YHR142W, strain chs7, hits give low values 0.77 | locus YJL095W, strain BCK1 (second series), hits give low values 0.0692 | locus YJL129C, strain trk1, hits give low values 0.794 | locus YJL164C, strain tpk1, hits give low values 0.855 | locus YJL166W, strain qcr8, hits give low values 0.862 | locus YLR027C, strain aat2, hits give low values 0.921 | locus YLR221C, strain rsa3, hits give low values 0.9 | locus YLR320W, strain mms22, hits give low values 0.805 | locus YLR342W, strain FKS1, hits give low values 0.647 | locus YLR357W, strain rsc2, hits give low values 1.17 [resistant] | locus YLR370C, strain arc18, hits give low values 0.703 | locus YMR058W, strain fet3, hits give low values 0.661 | locus YMR205C, strain PFK2, hits give low values 0.866 | locus YMR231W, strain pep5, hits give low values 0.0786 | locus YNL071W, strain lat1, hits give low values 0.847 | locus YNL209W, strain ssb2, hits give low values 0.846 | locus YOR070C, strain gyp1, hits give low values 0.817 | locus YOR083W, strain WHI5, hits give low values 0.824 | locus YOR106W, strain vam3, hits give low values 0.622 | locus YOR270C, strain vph1, hits give low values 0.348 | locus YOR290C, strain snf2, hits give low values 0.852 | locus YPL051W, strain arl3, hits give low values 0.776

O=C1CC(=O)CC(c2ccc(Cl)c(Cl)c2)C1
inactive: [2] 0.982 | locus YBR229C, strain ROT2, hits give low values 0.998 | locus YDL101C, strain DUN1, hits give low values 1.02 | locus YDR150W, strain NUM1, hits give low values 1.04 | locus YEL061C, strain CIN8, hits give low values 0.978 | locus YGR078C, strain PAC10, hits give low values 0.997 | [1] 1.04 | locus YHR087W, strain rtc3, hits give low values 0.98 | locus YJR043C, strain POL32, hits give low values 1.01 | [3] 1.01 | locus YKL190W, strain CNB1, hits give low values 0.998 | locus YLR039C, strain RIC1, hits give low values 0.959 | locus YLR058C, strain SHM2 (second series), hits give low values 0.985 | locus YLR085C, strain ARP6, hits give low values 0.983 | locus YLR262C, strain YPT6, hits give low values 0.949 | locus YML094W, strain GIM5, hits give low values 0.99 | locus YMR219W, strain ESC1, hits give low values 0.991 | locus YMR263W, strain SAP30, hits give low values 1.01 | locus YMR307W, strain GAS1, hits give low values 1.02 | [4] 0.997 | locus YNL298W, strain CLA4 (second series), hits give low values 1 | [5] 0.976 | locus YNR030W, strain Alg12, hits give low values 1 | [6] 1.15 | locus YPL241C, strain CIN2, hits give low values 1.01 | locus YPR135W, strain CTF4, hits give low values 1.22

CN[C@@H]1C[C@@H](c2ccc(Cl)c(Cl)c2)c2ccccc21
active: locus YDR363W, strain ESC2, hits give low values 0.865 | [4] 0.663 | [5] 0.738 | locus YOR083W, strain WHI5 (second series), hits give low values 0.826
inactive: [2] 0.923 | locus YAL040C, strain CLN3, hits give low values 1.02 | locus YCL061C, strain MRC1 (second series), hits give low values 0.942 | locus YER002W, strain NOP16, hits give low values 1.06 | [3] 0.958 | locus YNL175C, strain NOP13, hits give low values 1 | locus YNL197C, strain WHI3, hits give low values 1.01 | locus YNL224C, strain SQS1, hits give low values 1.07 | [6] 0.927
